The record followed here is PubChem BioAssay (NCATS).

Inconclusive results are not listed. Where a call stands in place of a potency, no number is given. Activity calls are given as the source filed them. The call rests on the fitted dose curve; in most records, active means well fitted cell-killing curve with a large enough effect; inconclusive means small, poorly fitted or top-dose-only effect, or effect the other way; inactive means no such curve, though single readings can be large or run the other way.
Potency means the concentration at half of the fitted maximal effect.

A short description of the test: Quantitative High-Throughput drug screen in 47 multiple myeloma cell lines against the NCATS MIPE library collection: KMS12PE_JCRB cell viability assay (AID 1918972). Further: nearly all actives have a fitted effect of over 30% in size. Conditions: KMS12PE myeloma viability, CellTiter-Glo ATP, 48 h; series mostly up to 45.8 µM. The method, boiled down: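 Viability readout: CellTiter-Glo luminescence following 5 min room-temperature incubation with reagent. Prior exposure: 48 h, 37C, humidified 5% CO2, 500 cells per well.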
Background: ATP-based viability assays read luminescence as a measure of living cells.
For `CCC(c1ccc(O)cc1)C(CC)c1ccc(O)cc1` (centres undefined), the Potency result is “inactive”.
As for `O=C(O)CCC=CCC[C@@H]1[C@H](N2CCCCC2)[C@@H](O)C[C@@H]1OCc1ccc(-c2ccccc2)cc1`, the entry is “inactive”; as for `COc1cc(N2CCN(C)CC2)ccc1Nc1nc(N)c(C(=O)c2c(Cl)cccc2Cl)s1`, 23.5 µM (active); as for `CN(CC=CC#CC(C)(C)C)Cc1cccc2ccccc12`, “inactive”.
In the case of `C#CCN(C)CC1=Cc2ccccc2Oc2ccccc21` it was “inactive”; in that of `Cc1ccc2c(=O)c3cccc(CC(=O)O)c3oc2c1C`, “inactive”.
As for `CO[C@H]1/C=C\O[C@@]2(C)Oc3c(C)c(O)c4c(O)c(c5c(nc6cc(C)ccn65)c4c3C2=O)NC(=O)C(C)=CC=C[C@H](C)[C@H](O)[C@@H](C)[C@@H](O)[C@@H](C)[C@H](OC(C)=O)[C@H]1C`, the Potency was 11.8 µM (active).
Consider `CCCCC(F)(F)[C@@]1(O)CC[C@H]2[C@H](CC(=O)[C@@H]2CCCCCCC(=O)O)O1`, for which the Potency entry is “inactive”.
As to `CCCCn1c(=O)n(Cc2ccccc2F)c(=O)c2[nH]c(Cc3ccc(NC(C)=O)cc3)nc21`, the Potency entry is “inactive”.
For the compound `O[C@@H](COc1cccc2ncccc12)CN1CCN(C2c3ccccc3[C@@H]3[C@H](c4ccccc42)C3(F)F)CC1` (some centres undefined), the Potency entry is “inactive”.
Consider `Nc1ccn([C@@H]2O[C@H](CO)[C@@H](O)[C@H]2O)c(=O)n1`, for which the Potency entry was “inactive”.
Turning to `O=C(O)Cc1cccc(OCCCN(Cc2cccc(C(F)(F)F)c2Cl)CC(c2ccccc2)c2ccccc2)c1`, the Potency entry was “inactive”.
As to `NC(=O)c1nnn(Cc2cc(Cl)c(C(=O)c3ccc(Cl)cc3)c(Cl)c2)c1N`, the Potency is 6.62 µM (active).
For `CC1=C(C(=O)Nc2cc3cn[nH]c3cc2F)C(c2ccc(C(F)(F)F)cc2)CC(=O)N1` (centres undefined), the Potency result was “inactive”.
